# Experimental data reported in ChEMBL document CHEMBL3988442, “University of Dundee, Small-Polar-MMV Screening Library” (2021).
# Screen size: about 48,000 compounds; about 13,000 (27%) showed an effect of 50% or more. The list shows a part of the results.
# Test system: Wolbachia pipientis
# Assay: Anti-Wolbachia Cell-Based Screen
# Format: functional
# Set-up: scale not given: in the data most compounds retested in dose-response had high values
# Conditions: 5 µM
row,SMILES,Percent Effect [%]
1,Cn1cc(CN2CCC3(CC2)CN(C(=O)c2cnccn2)CCO3)cn1,101.7
2,Cc1occc1C(=O)N(CCN(C)C)Cc1ccccn1,-8.298
3,O=C(c1ccc(C2CCCO2)s1)N1Cc2ccccc2C1 (stereo not given),-6.563
4,CC(=O)N(C)c1nc(CN2CCCCC2Cn2cncn2)cs1 (stereo not given),-7.447
5,CC(C)(C)C(=O)N1CCCc2c(cnn2-c2ccccc2)C1,70.74
6,Cc1nnc(NC(=O)NCc2ccc(N3CCC(C)CC3)nc2)s1,109.6
7,CCCN1CCc2[nH]nc(C(=O)N3CCNC(=O)C3)c2C1.O=C(O)C(F)(F)F.O=C(O)C(F)(F)F,-12.08
8,COc1nn(C)cc1C(=O)NCC(=O)NCc1ccccn1,5.267
9,Cc1cccc(-c2noc(CN3CCC(N4CCNC4=O)CC3)n2)c1,0.5199
10,Cn1cc(CN2CCC3(CCCN3S(C)(=O)=O)CC2)cn1,6.984
11,CS(=O)(=O)CCNC(=O)Nc1sc2ccccc2c1Cl,-6.956
12,Cc1cc(C2CCC2)nc(N(C)CCc2ccccn2)n1,10.11
13,Cc1cc(NC(=O)CN2CCc3nn(C)c(=O)cc3C2)on1,-13.84
14,Cc1ncnc2c1CCN(C(=O)c1cccn1C)CC2,-19.88
15,O=C(C1CCCC1)N1C[C@@H]2CCN(c3cnccn3)C[C@@H]2C1.O=C(O)C(F)(F)F,80.73
16,c1csc(-c2nc(CN3CCOC(Cn4cccn4)C3)co2)c1 (stereo not given),6.391
17,O=S(=O)(c1ccccc1F)N1CCC(Oc2cccnn2)CC1,-7.526
18,Cc1nccn1-c1cc(CNC(=O)N2CCSCC2)ccn1,-3.633
19,CC(C)(CNc1ccc2ccc(F)cc2n1)NS(C)(=O)=O,-16.93
20,O[C@@H]1CCN(c2ccc3c(Cl)ccnc3c2F)C1,-13.88
21,CC(C)NC(=O)C1CCC2(CCN(Cc3cnn(C)c3)CC2)CO1.O=C(O)C(F)(F)F (stereo not given),-4.372
22,CN1CCC(O)(CCNC(=O)[C@@]23CNC[C@@H]2CN(C2CCCC2)C3)CC1,-8.037

row,SMILES,Percent Effect [%]
1,O=C(O)C(F)(F)F.O=C([C@H]1CC[C@@H]2[C@@H](CCN2C2CCOCC2)O1)N1CCOCC1,111.7
2,c1ccc(C2CCN(c3cncc(-n4cccn4)n3)CC2)cc1,-3.284
3,Cc1cc(S(=O)(=O)N2CCc3ccc(F)cc32)cc(C(=O)O)c1C,-1.898
4,CN(C(=O)CN(Cc1cccc(O)c1)C1CCC(O)CC1)C1CC1 (stereo not given),2.382
5,O=C([C@@H]1C[C@@H]2CCN(C3CCOCC3)C[C@H]2O1)N1CCCC1,111.9
6,O=C(N[C@@H]1CN(Cc2ccco2)[C@@H]2CCCO[C@@H]21)c1cscn1,106.9
7,CCn1nc(C)c(CN(CCCOC)Cc2ccccn2)c1C.O=C(O)CC(O)(CC(=O)O)C(=O)O,71.01
8,O=C(Cc1ccsc1)N1CCn2cc(Cn3cncn3)nc2C1,4.087
9,Cc1nc(CN2CCCn3cnc(COC(C)C)c3C2)cs1.O=C(O)C(F)(F)F,6.346
10,CCc1cnc(N2CCN(Cc3ccon3)CC2)s1,-1.549
11,Cc1occc1C(=O)N1CCC2(CCN(Cc3ccccn3)C2=O)C1.O=C(O)C(F)(F)F (stereo not given),103.9
12,Fc1cccc(CN2CCC(c3noc(-c4ccncc4)n3)CC2)c1F,205.5
13,COc1cc(CN2CCCC2)ccc1Oc1ncccc1C(F)(F)F,26.33
14,Cc1n[nH]c(C)c1CN(C)C(C(=O)O)c1ccc2c(c1)OCO2 (stereo not given),109.5
15,CN(C(=O)c1cccc(C(=O)NS(C)(=O)=O)c1)c1ccccc1,-9.633
16,O=C(CCn1cccn1)N1CCC(C2CCN(c3ncccn3)CC2)C1 (stereo not given),0.2616
17,COc1ccc(N2CCN(C(=O)CCCc3cn[nH]c3)CC2=O)cc1,-15.55
18,Cc1cnc(N2CC[C@@H]3CN(Cc4ccncc4)CCO[C@@H]3C2)nc1.O=C(O)C(F)(F)F.O=C(O)C(F)(F)F,-11.53
19,COCCN(Cc1ccccc1)Cc1nc(-c2ccsc2)no1,2.788
20,Cc1noc(C)c1CN1CCC(N(C)Cc2nnc(C3CC3)n2C)C1 (stereo not given),103.9
21,Cc1nc[nH]c1CN1CCN(C(=O)CCC(F)(F)F)[C@H]2CS(=O)(=O)C[C@H]21,0
22,Nc1cc(-c2cncnc2C2CCN(C(=O)c3ccccc3)C2)ccn1 (stereo not given),132.6

row,SMILES,Percent Effect [%]
1,CN(Cc1nncn1C)C(=O)c1cc(COc2ccccc2F)[nH]n1,-12.02
2,CCC(CC)C(=O)NS(=O)(=O)CCc1ccccc1,-5.917
3,OCCn1cc(CN2CCN(CCOCC(F)(F)F)CC2)cn1,2.281
4,CC(C1CCN(Cc2cnn(C)c2C2CC2)CC1)N1CCN(C)CC1 (stereo not given),-5.459
5,Cc1cccc(C(=O)N2CCCn3c(CN4CCCCC4)nnc3C2)c1,-5.352
6,O=C(NCC1CCS(=O)(=O)C1)c1sccc1-c1ccc(F)cc1 (stereo not given),-6.4
7,CC(=O)NCC(=O)N1Cc2cnc(CC(C)C)nc2C1,15.63
8,Cc1cccc(CN2C(=O)CCC23CCN(Cc2nccn2C)CC3)n1,88.13
9,CC1Cc2ccccc2N1Cc1occc1C(=O)NCC(=O)N(C)C (stereo not given),-8.438
10,CCO[C@@H]1CC[C@H]2[C@H]1OCCN2S(=O)(=O)C1CC1,110.7
11,O=C(O)C(F)(F)F.O=C(O)C(F)(F)F.O=S1(=O)CCN(Cc2cccnc2)[C@H]2CCN(c3ncccn3)CC[C@H]21,0.02856
12,Cc1nc(NCc2ccc(C)o2)cc(C(=O)N2CCOCC2)n1,-3.993
13,C[C@@H]1CN(S(=O)(=O)N2CCCC2)C[C@@]1(O)C1CC1,-6.629
14,O=C(Cc1ccc(F)cc1)NCCNS(=O)(=O)C1CCCC1,108.3
15,COC(=O)C(C)(C)NC(=O)C1CC(=O)N(C2CCCC2)C1 (stereo not given),4.73
16,CC(C)CC(NC(=O)c1ccc[nH]1)C(=O)N1CCC(CO)CC1 (stereo not given),4.263
17,CCN1CC(=O)NCC12CCN(C(=O)c1ccco1)C2.O=C(O)C(F)(F)F (stereo not given),-12.24
18,COc1cccc([C@@]2(O)CC[C@@H]3CN(C(=O)c4cn(C)nc4C)C[C@@H]32)c1,91.14
19,CC(=O)c1ccc(Cl)c(Cl)c1OCC(=O)NC(N)=O,29.22
20,COc1ccc(C)cc1C(C)NS(=O)(=O)c1ccc2c(c1)CCC(=O)N2 (stereo not given),-0.1201
21,COc1ccc(/C=C/CN2C[C@H]3CC[C@@H]2CN(S(=O)(=O)N(C)C)C3)cc1,13.82
